# Source: PubChem (NMMLSC)
# Rows were chosen to be rich in hits. Some 3.5% of all compounds tested hit in one or more screens of this group.
# BoNT-A LC inh2 – blocks Botulinum neurotoxin A light chain protease. 0.17% of 360,000 active. multiplex microsphere protease substrate cleavage, flow cytometry. inhibition, % at 10 µM. AID 588499; in the data active = inhibition above about 30%; inconclusive = no clear call, values can overlap the other calls; also: plate controls were buffer without enzyme for full effect and enzyme alone for no effect
# Bead autofluor – counter-screen for toxin protease inhibitors: compound fluorescence; compound autofluorescence counterscreen, microsphere flow cytometry; active compounds read high; fluorescence intensity (concentration not given with the values); 3.1% of 360,000 active; AID 624483; in the data active = fluorescence intensity above about 16000; inconclusive = no clear call, values can overlap the other calls
# Anthrax LF inh2 – inhibitors of Bacillus anthracis lethal factor protease. P15917. multiplex microsphere protease cleavage assay, LF. inhibition, % at 10 µM. 0.12% of 360,000 active. AID 588501; in the data active = inhibition above about 30%; inconclusive = no clear call, values can overlap the other calls; also: plate controls were buffer without enzyme for full effect and enzyme alone for no effect
# Target sequence (P15917 whole entry, looked up): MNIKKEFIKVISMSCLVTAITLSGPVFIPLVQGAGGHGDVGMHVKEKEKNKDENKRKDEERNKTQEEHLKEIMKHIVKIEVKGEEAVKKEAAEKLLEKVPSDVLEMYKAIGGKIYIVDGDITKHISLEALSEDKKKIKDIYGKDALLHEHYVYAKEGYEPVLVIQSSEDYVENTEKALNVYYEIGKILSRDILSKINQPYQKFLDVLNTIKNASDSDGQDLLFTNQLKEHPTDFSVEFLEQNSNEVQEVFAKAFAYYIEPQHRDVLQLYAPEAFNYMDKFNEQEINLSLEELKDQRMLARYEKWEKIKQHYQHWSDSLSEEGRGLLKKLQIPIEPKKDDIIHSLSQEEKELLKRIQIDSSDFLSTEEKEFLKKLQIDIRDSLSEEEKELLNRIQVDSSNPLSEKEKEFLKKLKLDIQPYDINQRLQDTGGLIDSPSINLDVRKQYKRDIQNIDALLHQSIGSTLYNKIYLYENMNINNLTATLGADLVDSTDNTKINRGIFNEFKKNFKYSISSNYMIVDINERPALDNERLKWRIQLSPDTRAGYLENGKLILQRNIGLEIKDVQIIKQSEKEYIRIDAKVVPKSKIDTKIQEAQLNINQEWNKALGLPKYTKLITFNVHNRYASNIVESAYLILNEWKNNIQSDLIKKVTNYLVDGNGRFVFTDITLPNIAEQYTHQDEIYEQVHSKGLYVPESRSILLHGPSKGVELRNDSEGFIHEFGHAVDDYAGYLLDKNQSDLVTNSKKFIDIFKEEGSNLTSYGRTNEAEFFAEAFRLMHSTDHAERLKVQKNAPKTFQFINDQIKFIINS
# BoNT-F LC inh – BoNT F light chain protease inhibition. Multiplex microsphere protease cleavage assay, flow cytometry. inhibition, % at 10 µM. 0.22% of 360,000 active; in the data active = inhibition above about 35%, passing the limit was not always enough; inconclusive = no clear call, values can overlap the other calls; also: plate controls were buffer without enzyme for full effect and enzyme alone for no effect
# BoNTA LC inh 1 – blocks botulinum neurotoxin A light chain protease. inhibition, % at 10 µM. shares compounds with BoNT-F LC inh. 3% of 720 active. multiplex microsphere protease assay, flow cytometry; in the data active = inhibition above about 32%
# BoNT-F LC CP1 – BoNT/F light chain protease inhibition | multiplex microsphere protease cleavage assay, flow cytometry | inhibition, % at 10 µM | AID 602140 | 720 tested, under 10 active | shares compounds with BoNT-F LC inh
# LF protease CP1 – Bacillus anthracis lethal factor protease inhibition. shares compounds with BoNT-F LC inh. multiplex microsphere protease cleavage assay, LF. inhibition, % at 10 µM. 720 tested, under 10 active. AID 602142
# The depositor's hits bear a star; ? = inconclusive; / = no result given. Unless noted, no rule for the calls is given here.
SMILES,BoNT-A LC inh2,Bead autofluor,Anthrax LF inh2,BoNT-F LC inh,BoNTA LC inh 1,BoNT-F LC CP1,LF protease CP1
CCn1c(C)c(C(C)=O)c(N2CCN(c3ccccc3)CC2)nc1=S,46*,3921,20,-55,-4,-16,1
COc1ccc(-n2c(C)nnc2SCC(=O)N2CCOCC2)cc1,-4,3824,0,47*,1,2,-2
COCCn1c(SCC(=O)Nc2nnc(C)s2)nnc1-c1ccncc1,-1,11254,-1,-10,/,/,/
CCCCCC(=O)Nc1ccc(S(=O)(=O)Nc2cc(OC)nc(OC)n2)cc1,2,3600,-2,39*,-1,-2,2
O=C(NC1CCCCCC1)C1CCCN(c2ncccn2)C1 (stereo not drawn),79*,4520,8,15,2,-7,-5
Cc1oc2c(c(C)cc3oc(=O)c(CC(=O)N[C@@H](C)C(=O)O)c(C)c32)c1C,4,3536,2,26,/,/,/
O=C(NCCOc1ccc(F)cc1)C1CCC(=O)N(CC2CCCCC2)C1 (stereo not drawn),-4,5507,-1,-13,/,/,/
Cc1cc(C)c(NC(=O)C2CCCO2)c(C)c1NC(=O)C1CCCO1 (stereo not drawn),-2,2848,-7,38*,0,-4,-6
COc1cccc(C(=O)CSc2nc3ccccc3n2CC(=O)N2CCOCC2)c1,0,9737,-2,-6,/,/,/
CN(C(=O)c1cccc(NC(=O)Cc2cccc(NC(=O)C3CCN(C(=O)C4CCCCC4)CC3)c2)c1)C1CCC1,0,3797,-2,2,/,/,/
COc1ccc(C(c2nnnn2CS(=O)(=O)c2ccc(C)cc2)N2CCN(Cc3ccccc3)CC2)cc1 (stereo not drawn),-1,4894,-1,34,1,-3,-1
CCOc1cc(NC(=S)Nc2cccc(OC)c2)c(OCC)cc1NC(=O)c1ccc(C)cc1,0,5883,2,-3,/,/,/
Cc1ccccc1OCc1nnc(SCC(=O)Nc2ccc3nc(SCC(=O)Nc4ccccc4)sc3c2)n1C,-1,2085,0,-8,/,/,/
CC(=O)[C@@H]1[C@@H](C(=O)c2ccccc2)[C@]2(C(=O)Nc3ccccc32)[C@H]2C=Cc3cc(F)ccc3N12,4,3170,2,-9,/,/,/
COc1ccc(-c2c(C#N)c(N)nc3sc(C(=O)c4ccccc4)c(N)c23)cc1,44*,2561,18,7,8,-3,5
CS(=O)(=O)Nc1ccc(C2=NN(C(=O)CCCC(=O)O)C(c3cccs3)C2)cc1 (stereo not drawn),-4,4361,-3,37*,0,-3,-4
Nc1nc2ccccc2n1CCOc1ccc(F)cc1,-4,4168,-1,42*,-1,-2,3
O=C(CCN1CCN(c2ccccc2)CC1)c1ccc(Br)cc1,1,3703,12,11,/,/,/
O=C(Nc1ccc(CN2CCOCC2)cc1)c1ccc(F)cc1,0,3717,1,35*,0,-3,3
COC(=O)Cc1c(O)ccn(Cc2ccccc2OC)c1=O,0,4157,3,?,/,/,/
O=C(CCN1CCOCC1)c1ccc(Cl)cc1,5,3570,-2,42*,0,-1,2
Cc1cccc2cc3c(N)c(C(=O)N4CCc5ccccc54)sc3nc12,13,3244,4,3,3,3,1
Clc1ccc(-c2nc(N3CCCCC3)nc3ccccc23)cc1,32*,10695,16,59*,11,-1,2
COc1ccccc1CNC(=O)CN(C)S(=O)(=O)c1ccc2c(c1)n(C)c(=O)c(=O)n2C,1,5980,4,4,/,/,/
CCc1nnc(NC(=O)c2ccc(-c3cc(C(F)(F)F)ccc3Cl)o2)s1,-1,11257,-3,-9,/,/,/
SMILES,BoNT-A LC inh2,Bead autofluor,Anthrax LF inh2,BoNT-F LC inh,BoNTA LC inh 1,BoNT-F LC CP1,LF protease CP1
O=C(CN1C(=O)S/C(=C\c2ccccc2F)C1=O)NC1C=CS(=O)(=O)C1 (stereo not drawn),3,5412,-1,4,/,/,/
COc1ccc(-c2c(C)nn3c(N)c(-c4ccccc4)cnc23)cc1OC,-6,4470,-2,40*,0,-4,-3
O=C(Nc1ccc(F)cc1)Nc1cccc(Br)c1,2,3227,32*,?,1,-6,-3
CCn1c2ccccc2c2nc3cc(OC)c(OC)cc3nc21,50*,5340,23,32,23,4,9
CCc1ccc(C(=O)CN2C(=O)NC3(CCCCCC3)C2=O)cc1,12,5069,11,43*,0,-1,-2
Cc1cc(Nc2ccccc2C(=O)O)n(-c2ccc([N+](=O)[O-])cc2)n1,1,4457,-10,3,/,/,/
CN(C)c1nc(Nc2ccc(F)cc2)nc(Oc2ccc(F)cc2)n1,57*,1636,-90,-254,-1,-4,-1
CCCCc1ccc(NC(=S)Nc2ccc(Cl)c(S(=O)(=O)N(C)C)c2)cc1,1,1995,1,-3,/,/,/
COc1ccc(S(=O)(=O)Nc2c(C)n(C)n(-c3ccccc3)c2=O)cc1Br,-2,3820,-10,-7,/,/,/
CCS(=O)(=O)N1CCC(C(=O)Oc2ccccc2)CC1,1,4002,-2,39*,0,-3,1
COc1ccc(C(=O)N2CCN(Cc3ccc(OC)c(OC)c3)CC2)cc1,4,3398,17,44*,0,3,-1
COc1cccc(C(=O)Nn2cnnc2)c1,0,4632,-2,-7,/,/,/
CCOc1ccc(Br)cc1S(=O)(=O)NCC(c1ccc(OC)cc1)N1CCOCC1 (stereo not drawn),0,6478,-1,-2,/,/,/
COc1ccc(C(C)=O)cc1COC(=O)c1cc(=O)c2ccccc2o1,0,6232,0,-2,/,/,/
COc1ccc(CCNC(=O)C2CCCN2C(=O)Nc2ccc(F)cc2)cc1OC (stereo not drawn),0,3838,-13,-6,/,/,/
CCN(CC)C(=O)c1ccc(NC(=O)c2cccc(S(=O)(=O)N3CCN(Cc4ccccc4)CC3)c2)cc1,57*,?,-4,-3,-3,-3,-1
CN(C)CCN(CC1CCCN(Cc2ccccc2F)C1)C(=O)c1ccc(Cl)cc1 (stereo not drawn),2,3527,9,44*,0,-4,0
CCN(C(=O)c1ccc(C)c(Br)c1)c1ccccc1,6,2754,1,60*,-1,-2,0
CCOc1ccccc1OCC(=O)Nc1nnc(COC)s1,?,?,?,53*,0,-6,-3
CCN(CC(=O)Nc1ccc(NC(C)=O)cc1)C(=O)CCCSc1nc2ccccc2[nH]1,-4,?,0,-6,/,/,/
O=C(Nc1ccc(Br)cc1)c1ccc(F)c(S(=O)(=O)N2CCN(c3ccccn3)CC2)c1,0,4020,-5,3,/,/,/
Cc1ccc2[nH]c(CNC(=O)C3CCCCC3)cc2c1,93*,2959,3,-86,-1,-10,-2
O=C(COC(=O)COc1ccccc1)NCCC1=CCCCC1,0,3995,-4,0,/,/,/
CC(C)(C)N(Cc1ccccc1)C(=O)COC(=O)/C=C/c1ccc2c(c1)OCO2,2,8789,4,-2,/,/,/
